The values that follow come from PubChem BioAssay (NCATS).

A short description of assay [1]: qHTS Assay for Lipid Storage Modulators (AID 1519; calls by dose curve; as to activity change, negative = inhibition: % is scaled to controls: 0 for no effect and ±100 for the full control effect). The settings on record: Drosophila S3 cells, BODIPY lipid droplet/cell ratio, laser cytometry, cells loaded with oleic acid. An outline of the steps: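 Cells seeded at 5,000 per well were treated with compounds over a concentration series and loaded with oleic acid (400 uM, as added). Lipid droplet fluorescence (488 nm excitation, 500-530 nm channel) was read by laser-scanning cytometry and normalized to 20 uM Triacsin C.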

For assay [2], the target named is Alpha-galactosidase A (Homo sapiens) (UniProt P06280). Briefly: Counterscreen for Glucocerebrosidase Inhibitors: qHTS Assay for Human alpha-Galactosidase at pH 4.5 (AID 992). Also: 0% is about no effect. As to conditions: purified enzyme, fluorogenic substrate; series mostly up to 76.9 µM. In outline:
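Concentration-response curves (0.7 nM to 77 uM final) were modeled with the Hill equation to give AC50. Reactions: 2 nM enzyme, 80 uM fluorogenic alpha-galactoside, pH 4.5 citric acid buffer, 20 min, room temperature.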
A general note: A counterscreen serves to expose hits that act by an unwanted route or on another target.

Assay [3] deals with alpha-glucosidase (Oryza sativa, rice) (UniProt Q653V4). Briefly: Counterscreen for Glucocerebrosidase Inhibitors: qHTS Assay for Rice alpha-Glucosidase at pH 5.0 (AID 997).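 Also: 0% = full activity with enzyme and -100% = basal without enzyme.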 The settings on record: rice alpha-glucosidase enzyme activity; series mostly up to 76.9 µM. In outline:
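Rice alpha-glucosidase (4 nM final) with 400 uM 4-methylumbelliferyl-alpha-D-glucopyranoside in citrate buffer pH 5.0, 20 min at room temperature, stopped at pH 10; fluorescence 365/440 nm, compounds 0.7 nM–77 uM, AC50 from Hill fits.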

Assay [4] concerns the target DNA repair nuclease/redox regulator APEX1 (Homo sapiens) (UniProt P27695). Briefly: qHTS Validation Assay for Inhibitors of the Human Apurinic/apyrimidinic Endonuclease 1 (APE1) (AID 1705;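 also: TAMRA fluorescence gain over two minutes as APE1 cuts a quenched THF abasic duplex; % is scaled to controls: 0 for no effect and ±100 for the full control effect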). The settings on record: purified APE1 endonuclease activity, fluorescence, titration; series mostly up to 57.1 µM. In outline: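 qHTS, 1536-well. APE1 + cpd 15 min RT → 50 nM TAMRA/BHQ-2 THF-abasic dsDNA substrate → kinetic fluorescence, 3 reads/60 s; delta(read3−read1) = reaction progress. No-enzyme buffer = negative control.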
For orientation: qHTS replaces the single test concentration by a dilution series.

The nature of assay [5]: Counterscreen for APE1 Inhibitors: Fluorescent Dye Displacement Validation Assay (AID 1707).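 Also: plate controls were ThO with dsDNA and no compound for no effect and ThO without dsDNA for full effect.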 As to conditions: fluorescent dye displacement from DNA; series mostly up to 57.1 µM. An outline of the steps:
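Assay buffer: Tris-HCl pH7.5 with 50mM NaCl, 2 mM MgCl2, 0.01% Tween-20. Dye 250 nM, duplex 50 nM final. Readout: decrease in ThO endpoint fluorescence, 480 nm excitation, 540 nm emission.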

The target in assay [6] is Endonuclease 4 (Escherichia coli (strain K12)) (UniProt P0A6C1). As to the kind of experiment: Counterscreen for APE1 Inhibitors: qHTS Validation Assay for Inhibitors of Endonuclease IV (AID 1708). Also: % is scaled to controls: 0 for no effect and ±100 for the full control effect. The settings on record: E. coli endonuclease IV, DNA cleavage fluorescence; series mostly up to 57.1 µM. In outline: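 2 nM enzyme was preincubated with compounds for 15 min at room temperature in 50 mM Tris-HCl pH 7.5, 50 mM NaCl, 2 mM MgCl2, 1 mM DTT, 0.01% Tween-20. 50 nM THF-abasic TAMRA/BHQ-2 duplex substrate started the reaction.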

Assay [7] is described as follows: qHTS for differential inhibitors of proliferation of Plasmodium falciparum line 7G8 (AID 1815).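 Also: potency is read from the fitted curve at half-maximal effect; parasite growth measured after three days of incubation.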 The settings on record: Plasmodium falciparum 7G8 proliferation inhibition; series mostly up to 28.7 µM.
A short description of assay [8]: qHTS for differential inhibitors of proliferation of Plasmodium falciparum line GB4 (AID 1816).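 Also: potency is read from the fitted curve at half-maximal effect; parasite growth measured after 72 h incubation.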 The settings on record: Potency: Plasmodium falciparum GB4 proliferation inhibition; series mostly up to 28.7 µM.
Assay [9] in a line: qHTS for differential inhibitors of proliferation of Plasmodium falciparum line 3D7 (AID 1876). Also: potency is read from the fitted curve at half-maximal effect. As to conditions: P. falciparum 3D7 proliferation inhibition; series mostly up to 28.7 µM.
Assay [10] is described as follows: qHTS for differential inhibitors of proliferation of Plasmodium falciparum line D10 (AID 1877).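 Also: parasites grown with compound for 72 h before DNA staining.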 Also: potency is read from the fitted curve at half-maximal effect.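 As to activity change, negative = inhibition: plate controls were vehicle wells for no effect and reference inhibitor wells for full effect.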 The settings on record: series mostly up to 28.7 µM.
Assay [11] is described as follows: Cell Viability - LYMP2-014 (AID 983).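 Also: cells exposed to compound for 24 h at 37 °C; nearly all actives have a fitted effect of over 50% in size.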 Also: potency is read from the fitted curve at half-maximal effect. The settings on record: LYMP2-014 lymphoblastoid cells, viability qHTS; series mostly up to 92.2 µM. In outline: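 Decrease in intracellular ATP after 24 hr treatment at 37 C, measured by luciferase luminescence, indicated cytotoxicity. Concentration-response data were fitted with the standard Hill equation to give AC50.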

Assay [12] can be described thus: Cell Viability - LYMP2-016 (AID 984).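 Also: cells exposed to compound for 24 hours at 37 °C; nearly all actives have a fitted effect of over 55% in size.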 Also: potency is read from the fitted curve at half-maximal effect. The settings on record: LYMP2-016 lymphoblastoid cell viability, qHTS; series mostly up to 92.2 µM. In outline: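 Cells were seeded at 2500 per well and rested 5 hr before a 24 hr compound exposure at 37 C. Viability was then gauged as cellular ATP by luciferase luminescence, with AC50 values fitted to the Hill equation.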
The nature of assay [13]: Cell Viability - LYMP2-018 (AID 985). Also: nearly all actives have a fitted effect of over 50% in size. Also: potency is read from the fitted curve at half-maximal effect. The settings on record: LYMP2-018 lymphoblastoid cells, viability (qHTS); series mostly up to 92.2 µM. In outline:
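Acute cytotoxicity is scored as a concentration-dependent drop in intracellular ATP after 24 hr exposure of the lymphoblastoid line in complete culture medium, measured by luciferase luminescence. Potency is expressed as AC50 from Hill modelling.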

The nature of assay [14]: Cell Viability - LYMP2-020 (AID 986).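 Also: cells exposed to compound for 24 h at 37 °C; nearly all actives have a fitted effect of over 55% in size.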 Also: potency is read from the fitted curve at half-maximal effect. The settings on record: series mostly up to 92.2 µM. In outline: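 Acute cytotoxicity in a human lymphoblastoid line is scored as a concentration-dependent fall in cellular ATP after 24 hr at 37 C in complete medium. The positive control is tetraoctylammonium bromide, and potency is given as Hill-fit AC50.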
Assay [15] is described as follows: Cell Viability - LYMP2-022 (AID 987). Also: nearly all actives have a fitted effect of over 55% in size. Also: potency is read from the fitted curve at half-maximal effect. The settings on record: LYMP2-022 lymphoblastoid cell viability; series mostly up to 92.2 µM. An outline of the steps:
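Acute toxicity in a human lymphoblastoid line is scored as decreased intracellular ATP after 24 hr compound treatment at 37 C. ATP is measured by CellTiter-Glo luminescence; curves are fitted with the Hill equation to give AC50.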

Assay [16] in a line: Cell Viability - LYMP2-024 (AID 988). Also: nearly all actives have a fitted effect of over 60% in size. Also: potency is read from the fitted curve at half-maximal effect. The settings on record: LYMP2-024 lymphoblastoid cell viability; series mostly up to 92.2 µM. An outline of the steps:
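Acute toxicity is measured as concentration-dependent loss of intracellular ATP in a human lymphoblastoid line treated 24 hours at 37 C. Luciferase luminescence quantifies ATP; AC50 values come from standard Hill-equation modelling.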

Assay [17] in a line: Cell Viability - LYMP2-026 (AID 989).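 Also: cells exposed to compound for 24 h at 37 °C; nearly all actives have a fitted effect of over 50% in size.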 Also: potency is read from the fitted curve at half-maximal effect. The settings on record: LYMP2-026 lymphoblastoid cell viability, qHTS; series mostly up to 92.2 µM. An outline of the steps: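 Concentration-dependent loss of intracellular ATP in human lymphoblastoid cells after 24 hr at 37 C, quantified by luciferase luminescence. AC50 derived from standard Hill equation.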
The nature of assay [18]: Cell Viability - LYMP1-002 - Assay at 24 hr (AID 993). Also: potency is read from the fitted curve at half-maximal effect. As to conditions: LYMP1-002 lymphoblastoid cells viability; series mostly up to 92.2 µM. An outline of the steps:
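qHTS, LYMP1-002 lymphoblastoid, 24 h cpd, 37 C, CellTiter-Glo ATP luminescence; AC50 via Hill eq.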

Assay [19] can be described thus: Cell Viability - LYMP1-002 - Assay at 40 hr (AID 994). Also: nearly all actives have a fitted effect of over 60% in size. Also: potency is read from the fitted curve at half-maximal effect. The settings on record: LYMP1-002 lymphoblastoid cell viability; series mostly up to 92.2 µM. An outline of the steps: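 Viability in the human lymphoblastoid line was measured as intracellular ATP via CellTiter-Glo after 40 hr compound exposure. Tetraoctylammonium bromide served as positive control.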
[20] abbreviates: measured here: cell count channel max response.
Where [21] appears, read: measured here: lipid channel max response.

The structures appear in SMILES notation. Several values for one entry are separate records, joined by “and”; a condition that tells them apart may be missing. Equal entries are not always repeated. Records with an inconclusive call do not appear. Activity calls are given as the source filed them. Unless noted, calls follow the shape of the dose curve; as a rule, active = well fitted curve in the direction sought with a large enough effect; inconclusive = small, poorly fitted or top-dose-only effect, or another doubt; inactive = no such curve, though single readings can be large; an effect the other way counts as inactive or inconclusive.

DNA repair nuclease/redox regulator APEX1 (Homo sapiens), sequence (P27695 whole entry, looked up): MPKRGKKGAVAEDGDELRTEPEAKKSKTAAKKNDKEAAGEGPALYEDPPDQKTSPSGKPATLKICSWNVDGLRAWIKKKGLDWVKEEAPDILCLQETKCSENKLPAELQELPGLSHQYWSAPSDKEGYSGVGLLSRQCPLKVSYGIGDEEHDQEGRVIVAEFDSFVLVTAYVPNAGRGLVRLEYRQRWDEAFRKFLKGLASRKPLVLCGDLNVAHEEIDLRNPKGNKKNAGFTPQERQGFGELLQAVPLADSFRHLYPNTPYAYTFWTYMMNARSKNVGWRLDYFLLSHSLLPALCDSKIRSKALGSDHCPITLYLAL
Alpha-galactosidase A (Homo sapiens), sequence (P06280 whole entry, looked up): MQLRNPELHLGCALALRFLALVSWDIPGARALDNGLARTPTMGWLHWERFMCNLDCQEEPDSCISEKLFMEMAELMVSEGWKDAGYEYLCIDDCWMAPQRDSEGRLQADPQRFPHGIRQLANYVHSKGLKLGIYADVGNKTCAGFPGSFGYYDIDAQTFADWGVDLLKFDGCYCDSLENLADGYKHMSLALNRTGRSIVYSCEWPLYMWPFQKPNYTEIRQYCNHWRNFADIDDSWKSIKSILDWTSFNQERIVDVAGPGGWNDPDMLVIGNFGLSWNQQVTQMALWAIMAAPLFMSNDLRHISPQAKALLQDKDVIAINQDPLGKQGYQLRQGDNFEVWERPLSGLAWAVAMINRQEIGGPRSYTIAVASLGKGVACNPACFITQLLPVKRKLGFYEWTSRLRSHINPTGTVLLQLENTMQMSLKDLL

Turning to `Nc1ccc(S(=O)(=O)Nc2ccccn2)cc1`, the figures for the activity change, negative = inhibition in assay [1] (at 25.7 µM (top of the series)) and in assay [1] (at 57.5 µM (top of the series)) were -0.611% (inactive) and 8.46% (inactive), respectively. The max response in [1] (setting [20]) was -5.02% and 31.9%; in assay [1] (setting [21]) it was -4.54% and 46.5%.

For the compound `CC(=O)[C@H]1CC[C@H]2[C@@H]3CCC4=CC(=O)CC[C@]4(C)[C@H]3CC[C@]12C`, the call in assay [2], in assay [3], in [4], in assay [5] and in assay [6] was inactive. For the same compound, in assay [1] (at 57.5 µM (top of the series)), the activity change, negative = inhibition is 1.11% (inactive). In addition, the values for the max response in [1] (setting [20]) and in assay [1] (setting [21]) were -15.2% and -13.1%, respectively.

As for `COc1cc2ncnc(Nc3cccc(Cl)c3)c2cc1OC`, the result in assay [2], in [3], in assay [4] and in assay [6] was inactive. The Potency was 8.91 µM (active) in assay [7], 6.31 µM (active) in assay [8], 2.51 µM (active) in assay [9] and 5.62 µM (active) in assay [10].

On to `CN(C)c1ccc(C(=C2C=CC(=[N+](C)C)C=C2)c2ccc(N(C)C)cc2)cc1`, for which the Potency in assay [11] is 2 µM (active); in assay [12] it was 2 µM (active); in assay [13] it was 2 µM (active); in assay [14] it was 2 µM (active); in assay [15] it was 794 nM (active); in assay [16], 2 µM (active). The values for the Potency in assay [17], in [18] and in assay [19] were 2.51 µM (active), 3.16 µM (active) and 3.98 µM (active), respectively.

For the compound `COc1cnc(NS(=O)(=O)c2ccc(N)cc2)nc1`, the activity change, negative = inhibition was -0.0044% (inactive) in assay [1] (at 25.7 µM (top of the series)) and 4.6% (inactive) in assay [1] (at 57.5 µM (top of the series)). Further, the max response in assay [1] (setting [20]) was -12.6% and 15.3%; in assay [1] (setting [21]), -11.3% and 19.8%.

On to `Cc1ccc(S(=O)(=O)N[C@@H](Cc2ccccc2)C(=O)CCl)cc1`, for which the compound was classed as inactive in assay [2], in [3], in assay [4] and in [5]. Further, the Potency result in [10] was “inactive”.

On to `COc1cc(NS(=O)(=O)c2ccc(N)cc2)nc(OC)n1`, for which the activity change, negative = inhibition is -1.42% (inactive) in [1] (at 25.7 µM (top of the series)) and 14.8% (inactive) in assay [1] (at 57.5 µM (top of the series)). In addition, the max response was -11.2% and 9.08% in [1] (setting [20]); -12.8% and 25.1% in assay [1] (setting [21]).

With `Cc1cccc(Nc2ccncc2S(=O)(=O)NC(=O)NC(C)C)c1`, the activity change, negative = inhibition in assay [1] (at 25.7 µM (top of the series)) was -1.07% (inactive); in assay [1] (at 57.5 µM (top of the series)) it was 6.92% (inactive). Besides, the max response in assay [1] (setting [20]) was -3.68% and 16.7%; in [1] (setting [21]), -4.97% and 28.2%.

Consider `CC1=NN(c2ccccc2)C(=O)C1`, for which the Potency entry in assay [11], in assay [12], in assay [13], in assay [14], in [15] and in assay [16] was “inactive” in each case. In addition, the Potency entry in assay [17], in assay [18] and in assay [19] was “inactive” in each case.

As for `CC(C)(C)NC(=O)[C@H]1CC[C@H]2[C@@H]3CC[C@H]4NC(=O)C=C[C@]4(C)[C@H]3CC[C@]12C`, the call in assay [2], in assay [3], in [4], in assay [5] and in assay [6] was inactive. For the same compound, the activity change, negative = inhibition in assay [1] (at 57.5 µM (top of the series)) is -0.33% (inactive). Moreover, the max response in assay [1] (setting [20]) is -43.7%; in [1] (setting [21]) it was -42.5%. Also, in assay [7], the Potency was 10 µM (active).

For `O=C(N[C@H](CO)[C@H](O)c1ccc([N+](=O)[O-])cc1)C(Cl)Cl`, the Potency result in [11], in [12], in assay [13], in [14], in assay [15] and in [16] was “inactive” each time. In addition, the Potency result in assay [17], in assay [18] and in [19] was “inactive” each time.
